Results taken from PubChem BioAssay (NCI).
The panel holds about 83,000 compounds, 20% with a hit somewhere; the sample as a whole holds those more often.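 Cells were grown in 96-well plates and exposed to the test compound at a single concentration for 48 hours; results are reported as percent growth, with values below 10 considered active.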 A number with no mark means an inactive call. Active and inactive are the calls of the source.

test system: SF-295 CNS; assay: NCI-60 one-dose screen, 48 h (100 = growth as untreated, 0 = no growth, -100 = all killed); conditions: 10 µM unless noted

How did the growth turn out when `CC1=C(C)C(=O)C(Nc2ccc(C)cc2)=C(Br)C1=O` was run?
Its growth is 98.1%.

With `Cc1ccc(N2CCN(C3=C(Cl)C(=O)c4ncccc4C3=O)CC2)cc1` as the compound, how does the growth read?
Its growth is 97.5%.

For `COc1ccc2[nH]cc(-c3nc(N)nnc3-c3cn(C)c4ccc(Br)cc34)c2c1`, which growth is on record?
Its growth is 20.1%.

With `O=C(/C=C/c1ccccc1Cl)Nc1ncc(Cc2cc(Cl)ccc2Cl)s1` as the compound, how does the growth read?
The growth was 14.7%.

For `CN(C)S(=O)(=O)c1ccc(-c2nc(C(Cl)Cl)nc3cc(-c4ccc(F)cc4)nn23)cc1`, which growth is on record?
The growth was 21.8%.

For `Fc1ccc(-c2cn3c(-c4c[nH]c5ccc(Br)cc45)csc3n2)cc1`, which growth is on record?
Its growth is 64.1%.

For `C#Cc1nc(/C=C/CCCCCCC(=O)NO)cs1`, which growth is on record?
The growth was 82.5%.

How did the growth turn out when `C#C[C@]1(O)CC[C@H]2[C@@H]3CC=C4c5sc(Nc6ncccc6C)nc5CC[C@]4(C)[C@H]3CC[C@@]21C` was run?
Its growth is -70% (active).

For `CC(C)=CCC[C@](C)(O)[C@H]1CC[C@]2(C)[C@@H]1CC[C@@H]1[C@@]3(C)CC[C@H](N)C(C)(C)[C@@H]3CC[C@]12C`, which growth is on record?
The growth was 93.2%.

How did the growth turn out when `Cc1cc2nc3c4cc(C#N)ccc4n(CCN(C)C)c3nc2cc1C` was run?
The growth was -4.33% (active).

How did the growth turn out when `N#Cc1c(-c2cccs2)cc(-c2cnccn2)nc1SCC(=O)N/N=C/c1ccncc1` was run?
Its growth is 99.4%.

For `CCOC(=O)c1cccc(NC2=C(Cl)C(=O)C(C)=C(C)C2=O)c1`, which growth is on record?
Its growth is 102%.

With `c1ccc(-c2cn3c(-c4c[nH]c5ccccc45)csc3n2)cc1` as the compound, how does the growth read?
The growth was 77.6%.

`Cc1cc(Br)ccc1-n1cc(C#N)c(N)c1C(=O)c1ccc(Br)cc1` was tested. Which growth did it give?
Its growth is 98.5%.

With `Cn1cc(-c2cc3ncnc(Nc4ccc(NC(=O)Nc5cc(C(C)(C)C)on5)cc4)c3s2)cn1` as the compound, how does the growth read?
Its growth is -37.8% (active).

For `Nc1cc(C(=O)N/N=C\c2ccc(OC(F)F)c(OC3CCCC3)c2)nn1CC(O)c1ccccc1` (stereo not given), which growth is on record?
Its growth is 101%.

`COc1ccc(C2CC(c3cccc(OCCCCOc4cccc(C5=NOC(c6ccc(OC)cc6)C5)c4)c3)=NO2)cc1` (stereo not given) was tested. Which growth did it give?
The growth was 101%.

Which growth does the source give for `O=C(COc1ccc(/C=C2\C(=O)Nc3ccc(Cl)cc32)cc1)Nc1ccc(Cl)cc1` here?
The growth was 59.2%.

Which growth does the source give for `Cn1cc(-c2nnc(N)nc2-c2c[nH]c3ccc(F)cc23)c2cc(Br)ccc21` here?
The growth was 9.61% (active).

Which growth does the source give for `C[C@H](Nc1ncnc2ccc(-c3cnc(Cl)c(NS(C)(=O)=O)c3)cc12)c1ccccc1` here?
Its growth is -25.6% (active).

Which growth does the source give for `O=C(CSc1nc2ccccc2c(=O)n1CCc1ccccc1)Nc1ccc(S(=O)(=O)Nc2ccc(Cl)nn2)cc1` here?
The growth was 95.3%.

How did the growth turn out when `NS(=O)(=O)c1ccc(Nc2nc(N/N=C/C=C/c3ccccc3)nc(Nc3ccccc3)n2)cc1` was run?
Its growth is 44.5%.

With `O=C1[C@H]2Cc3c([nH]c4ccccc34)[C@H](c3ccc(Br)cc3)N2C(=O)CN1C1CCN(CC2CCCCC2)CC1` as the compound, how does the growth read?
Its growth is 113%.

How did the growth turn out when `CCc1cc2c(cc1Cl)nc1c(=O)[nH]c(=O)nc-1n2CCOCC(C)(C)C` was run?
Its growth is 71.8%.

How did the growth turn out when `COc1ccc(-c2nc(C#N)c(N3CCC(S(=O)(=O)N4CCOCC4)CC3)o2)cc1` was run?
Its growth is 102%.

How did the growth turn out when `COC(=O)c1ccc(NC2=C(Cl)C(=O)c3nc(C)ccc3C2=O)cc1` was run?
The growth was 61.3%.

Which growth does the source give for `Cc1ccccc1N1CCN(C2=C(Cl)C(=O)c3ncccc3C2=O)CC1` here?
The growth was 86.8%.

Which growth does the source give for `CC[C@]12C=CCN3CC[C@@]4(c5ccc(OC)cc5N(C)[C@H]4[C@@](O)(C(=O)OC)[C@@H]1OC(=O)CCN1CCc4ccccc4C1)[C@@H]32` here?
The growth was 104%.

With `Cc1nc(N)sc1-c1csc(Nc2ccc(C(F)(F)F)cc2)n1` as the compound, how does the growth read?
Its growth is 7.89% (active).

How did the growth turn out when `Cn1cc(-c2nnc(N)nc2-c2c[nH]c3ccc(Br)cc23)c2cc(Br)ccc21` was run?
The growth was 100%.

Which growth does the source give for `C#C[C@]1(O)CC[C@H]2[C@@H]3CC=C4c5sc(N(C)c6ccccc6)nc5CC[C@]4(C)[C@H]3CC[C@@]21C` here?
The growth was 68.8%.

`NS(=O)(=O)c1ccc(Nc2nc(Nc3ccccc3)nc(N3N=C(c4ccc(Cl)cc4)CC3c3ccc(Cl)cc3)n2)cc1` (stereo not given) was tested. Which growth did it give?
The growth was 56.7%.

For `O=C(CCCCCCN1CC(=O)N2[C@@H](c3ccc(Cl)s3)c3[nH]c4ccccc4c3C[C@H]2C1=O)NO`, which growth is on record?
Its growth is 37.1%.

How did the growth turn out when `CCCCc1nc2c(N)nc3ccccc3c2n1Cc1cccc(CN)c1` was run?
Its growth is 55.8%.

For `N#C/C(=C\c1ccc(-c2ccc(Cl)c(Cl)c2)o1)C(=O)Nc1ncc(Cc2ccc(Cl)cc2)s1`, which growth is on record?
The growth was 20.4%.

`O=C(Nc1ccc(Cl)c(C(F)(F)F)c1)Nc1ccc2oc(=O)ccc2c1` was tested. Which growth did it give?
The growth was 5.31% (active).

With `COc1ccc2[nH]cc(/C=N/Nc3ccnc4cc(Cl)ccc34)c2c1` as the compound, how does the growth read?
The growth was -100% (active).

For `O=C1Nc2ccccc2/C1=C/c1ccc(OCC(=O)c2ccccc2)cc1`, which growth is on record?
The growth was 107%.

`NS(=O)(=O)c1nnc(/N=C/c2c(O)[nH]c3ccccc23)s1` was tested. Which growth did it give?
Its growth is 99.2%.

`COc1cc(/C=C2/C(=O)Nc3ccc(Cl)cc32)ccc1OCc1ccc(Cl)cc1` was tested. Which growth did it give?
The growth was 97.7%.
